Tg IFNy HTS: inhibitors of Toxoplasma gondii growth with IFN-gamma | Toxoplasma gondii growth in IFN-gamma-treated host cells; stronger effect = lower value | activity change, negative = inhibition, % (test concentration not listed) | hit rate 3.8% among 69,000 | AID 1259416; in the data active = activity change below about -70%, passing the limit was not always enough;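 note: host cells are HeLa cells infected with Toxoplasma gondii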
Starred values were filed as active, the others as inactive; i = inactive; ! = not active in a repeat. Many of the other results were omitted from the sample, so hits are more common in it than they were.

SMILES	Tg IFNy HTS
Cc1ccc(-c2nc(CN3CCN(C(=O)Nc4cc(C)ccc4C)CC3)c(C)o2)cc1	2
CC1(C)CC[C@]2(C(=O)O)CC[C@]3(C)C(=CCC4[C@@]5(C)CC[C@H](O)[C@@](C)(CO)C5CC[C@]43C)C2C1 (some centres not stated)	7
CCOc1ccc(-c2cnc[nH]2)cc1OCC	-47
CCS(=O)(=O)N1CCC2(CC1)OC(=O)C(C)=C2C(=O)Nc1cccc(Cl)c1	65
Cc1ccc(-c2nnc(-c3nc(NCCCN4CCc5ccccc5C4)c4ccccc4n3)o2)cc1	-118*
Cc1cc(Nc2ccc(S(N)(=O)=O)cc2)c2ccc(C(F)(F)F)cc2n1	-1
CC(C)CCN1Cc2c(C(=O)NC3CCCCC3)ncn2-c2ccccc2S1(=O)=O	-41
CCCc1nc(NCc2cc(-c3ccc(F)cc3)on2)c2cnn(C)c2n1	-12
CC(=O)OCC(=O)[C@H]1CCC2C3CC=C4C[C@@H](O)CC[C@]4(C)C3CC[C@@]21C (some centres not stated)	-35
COc1ccc(NC(=O)c2c(NS(=O)(=O)c3ccc(C)cc3)csc2C)cc1	14
CC(C)NC(=O)N1CCC(c2nc(CCNC(=O)C3CCC3)cs2)CC1	68
COc1cc2ncnc(Nc3cccc(O)c3)c2cc1OC	-25
Cc1ccc(Sc2ccc(C(=O)c3ccccc3)cc2)cc1	-78*
COc1ccc(NC(=O)c2ccco2)cc1NC(=O)c1cccnc1Cl	3
CCN1C(=O)CCC2C1CCN2C(=O)c1ccc2[nH]ccc2c1 (configuration not stated)	0
O=S(=O)(c1ccccc1)N1CC2CN(Cc3ccccc3)CC2C1 (configuration not stated)	-2
CN(C)CCOCC1CN(CC2CC2)Cc2nnn(C)c21 (configuration not stated)	341
CN(Cc1ccccc1)C(=O)c1cc2cccnc2n(Cc2ccccc2)c1=O	16
CCCc1c(-c2ccccc2)nc2[nH]c3ccccc3n2c1=O	171
Cc1onc(-c2cccnc2)c1C(=O)N1CCC(c2[nH]ncc2C(=O)N(C)C)CC1	-8
O=C(c1cnccn1)N1CCO[C@H]2CCN(Cc3ccccc3Cl)C[C@H]21	15
COc1cc(-c2ccc(=O)[nH]n2)ccc1OC(F)F	-87*
FC(F)(F)C(OCc1n[nH]c(Cc2ccccc2)n1)c1ccccc1 (configuration not stated)	-2
COc1ccc(-c2ccccc2[C@@H]2[C@@H](CO)N(C(=O)NC(C)C)[C@H]2C#N)cc1	-1
Cc1cccc(NC(=O)c2cc(-c3cnc(N4CCOCC4)nc3)cn2CC2CC2)c1	-80*
SMILES	Tg IFNy HTS
Cc1oc(-c2ccc(NC(=O)c3ccccc3F)cc2)nc1Cn1cccn1	-59
Cc1nc(OCC(=O)Nc2ccccc2Br)c2ccccc2n1	-4
O=C(Nc1cnn(-c2ncncc2N2CCSCC2)c1)NC1CCCCC1	18
CCN(CC)Cc1cc(=O)n2c(n1)CN(Cc1nccs1)CCC2	-21
O=C(O)c1ccc(-c2ccn[nH]2)cc1Cl	0
CC1(C)CC[C@]2(C(=O)O)CC[C@]3(C)C(=CC[C@@H]4[C@@]5(C)CC[C@H](O)C(C)(C)[C@@H]5CC[C@]43C)[C@@H]2C1	-72*!
O=C(Nc1cccnc1)c1ccnn1-c1ccc2ccc(-c3cccnc3)cn12	-1
c1ccc(-c2nc3ccccc3[nH]2)cc1	167
O=C(CCC1CCCO1)Nc1ncc(Cc2cccc(C(F)(F)F)c2)s1 (configuration not stated)	-99*
CCOC(=O)c1ccc2c(c1)N(Cc1nc(-c3cccc(C)c3)oc1C)C(=O)c1ccccc1S2	-43
COc1ccc(S(=O)(=O)N(C)C[C@H]2Oc3c(NC(=O)c4nc5ccccc5s4)cccc3C(=O)N([C@H](C)CO)C[C@@H]2C)cc1	-55
COCCC(=O)N1CC2CN(CCCc3ccccc3)C2C1 (configuration not stated)	71
CN1C(=O)CC(c2ccncc2)C12CCN(c1ncccn1)CC2 (configuration not stated)	2
CN1CC(=O)N(c2ccsc2)CC12CCN(CC(=O)O)C2 (configuration not stated)	3
Cn1cc(CNCC2CCN(c3ncc(C(=O)NO)cn3)CC2)c2ccccc21	-79*
CC(=O)O[C@@H]1CC2C(C)(C)C(=O)C=C[C@]2(C)C2CC[C@@]3(C)[C@H](c4ccoc4)OC(=O)[C@H]4O[C@]43[C@@]21C (some centres not stated)	16
CCN(CC)C(=O)c1sc(NC(=O)c2c(OC)cccc2OC)c(C#N)c1C	-83*
Cc1csc(CN2CC[C@]3(CCC[C@@H](CNC(=O)N(C)C)O3)C2)n1	-42
CN=C1Sc2nc3c(cc2CN1C1CCCCC1)c(C(C)(C)C)nn3-c1ccccc1	-85*
CN(C)CC(=O)N1CCC2OCCCC2(COCc2ccncc2)C1 (configuration not stated)	31
COC1(c2ccccc2)CCN(Cc2cc3n(n2)CCCNC3)CC1	-3
COc1ccccc1-c1nc(CN(C)S(=O)(=O)c2ccc(C)cc2C)c(C)o1	-104*
N#C[C@@H]1[C@@H](c2ccccc2-c2cccc(F)c2)[C@H](CO)N1C(=O)NC1CCCCC1	11
CCOc1ccc(-c2nc(Cn3ccn4nc(-c5ccc6c(c5)OCO6)cc4c3=O)c(C)o2)cc1	4
COc1ccccc1-c1cccc(-c2nc(C(=O)NCc3ccncc3)cc3c2[C@H](CCO)N([S@@](=O)C(C)(C)C)C3)c1	-2
COc1ccc(S(=O)(=O)Nc2cncc(C(=O)Nc3ccc(F)cc3)c2)cc1OC	20
Oc1cccc(Nc2ncnc3ccccc23)c1	-10
Cc1nc2[nH]nc(C)n2c(=O)c1CC(=O)NC(c1ccc(F)cc1)C(C)C (configuration not stated)	8

Screening results (PubChem BioAssay)
